Compounds without any hit were thinned out: in the full panel of roughly 79,000, 15% have a hit. Values without a mark were called inactive. The source made the active and inactive calls. No stated cut-off is given here; in the data, active means growth inhibition above about 70%; inactive means the rest.
How the values were obtained:
[1] = NCI Yeast Anticancer Drug Screen. Data for the rad50 strain (AID 155);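 further: 0% = growth of vehicle-only cultures of the same strain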; details: S. cerevisiae rad50 strain growth inhibition, hits give high values
In short: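 Readout: growth inhibition relative to vehicle-treated cultures. Compound exposure was carried out in a genetically defined yeast strain deficient in DNA damage repair.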

[2] = NCI Yeast Anticancer Drug Screen. Data for the mec2-1 strain (AID 157); details: S. cerevisiae mec2-1 strain, hits give high values
In short: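 Each compound was tested on mec2-1 yeast, a strain altered in DNA damage repair or cell cycle control. Growth inhibition is reported relative to vehicle.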

[3] = NCI Yeast Anticancer Drug Screen. Data for the sgs1 mgt1 strain (AID 161);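 further: 0% = growth of cultures given vehicle only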; details: S. cerevisiae sgs1 mgt1 strain, hits give high values
In short: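 Test agents were incubated with a DNA-repair-mutant yeast strain. Growth was then read and compared against vehicle-treated controls.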

[4] = NCI Yeast Anticancer Drug Screen. Data for the cln2 rad14 strain (AID 165);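 further: 0% = growth equal to vehicle treated cultures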; details: S. cerevisiae cln2 rad14 strain, hits give high values
In short: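 Test compounds were added to cln2 rad14 yeast cultures; inhibition of growth was then determined by comparison with vehicle treatment.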

[5] = NCI Yeast Anticancer Drug Screen. Data for the bub3 strain (AID 167); details: S. cerevisiae bub3 mutant strain, hits give high values
In short: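 Readout: yeast growth inhibition, expressed relative to vehicle-only wells. The test organism is a mutant strain from a panel with lesions in DNA repair or checkpoint genes.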

[6] = NCI Yeast Anticancer Drug Screen. Data for the mlh1 rad18 strain (AID 175); details: S. cerevisiae mlh1 rad18 strain growth inhibition, hits give high values
In short: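 Inhibition values reflect reduced growth of mutant yeast versus vehicle-treated controls following compound exposure; the mutations affect DNA damage repair.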

[7] = at 5.0 µM (retest, dose inferred, filed as 0.5)
[8] = at 50.0 µM (retest, dose inferred, filed as 5.0)

| SMILES | growth inhibition [1, 7] | growth inhibition [1, 8] | growth inhibition ([1]; at 50.0 µM) | growth inhibition [2, 7] | growth inhibition [2, 8] | growth inhibition ([2]; at 50.0 µM) | growth inhibition [3, 7] | growth inhibition [3, 8] | growth inhibition ([3]; at 50.0 µM) | growth inhibition [4, 7] | growth inhibition [4, 8] | growth inhibition ([4]; at 50.0 µM) | growth inhibition [5, 7] | growth inhibition [5, 8] | growth inhibition ([5]; at 50.0 µM) | growth inhibition [6, 7] | growth inhibition [6, 8] | growth inhibition ([6]; at 50.0 µM) |
| --- | --- | --- | --- | --- | --- | --- | --- | --- | --- | --- | --- | --- | --- | --- | --- | --- | --- | --- |
| Cc1cc(C(N)=O)cc(C)c1C(=O)OCCCl | -4% | -1% | 31.7% | -5% | -2% | 66.4% | -4% | -2% | -4.05% | -3% | -8% | -114% | -2% | -2% | 51.9% | -57% | 0% | 58.1% |
| COC(=O)Nc1nc2ccc(C3(c4ccc(F)cc4)OCCO3)cc2[nH]1 | 25% | 51% | -6.5% | 9% | 67% | 35% | 20% | 55% | 79% (active) | 11% | 36% | 56.2% | 22% | 72% (active) | 84.1% (active) | 18% | 76% (active) | 80% (active) |
| CCCCCCCCCCCCCCCC[N+]1(C)CCCC1c1cccnc1 (stereo not given) | 93% (active) | 99% (active) | 14.3% | 90% (active) | 99% (active) | 55.5% | 99% (active) | 99% (active) | 40.8% | 70% (active) | 99% (active) | 1.5% | 96% (active) | 99% (active) | 99% (active) | 89% (active) | 99% (active) | 68.8% |
| CCN(CC)CC(O)c1cc(-c2ccc(Cl)cc2)nc2cc(Cl)ccc12 (stereo not given) | 2% | 99% (active) | 98% (active) | -3% | 100% (active) | 93.9% (active) | -1% | 99% (active) | 99.7% (active) | -2% | 99% (active) | 47.9% | -3% | 99% (active) | 78.5% (active) | 11% | 99% (active) | 98.3% (active) |
| O=C(c1ccccc1)C(O)C(Br)(CBr)c1ccccc1 (stereo not given) | 19% | 97% (active) | 90.7% (active) | 11% | 98% (active) | 94.5% (active) | 4% | 98% (active) | 97.3% (active) | 15% | 82% (active) | 94.8% (active) | 2% | 98% (active) | 96.8% (active) | 6% | 97% (active) | 93.7% (active) |
| Cc1ccc(Nc2ccc(O)c3c2C(=O)c2c(O)ccc(Nc4ccc(C)cc4)c2C3=O)cc1 | 5% | 4% | 10.3% | 1% | -1% | 7.15% | 12% | 14% | 12.8% | 0% | -1% | 72.5% (active) | -2% | -5% | -3.8% | -2% | -65% | 17.4% |
| CCOC(=O)C1=NN(c2ccccc2)C(=O)/C1=C\N1C(=O)/C(=C/c2cccc(O)c2)SC1=S | -9% | 11% | 6.8% | -16% | 17% | 1.9% | -2% | 9% | 3.45% | -13% | -13% | 60.5% | 4% | 12% | 3.45% | 0% | 10% | -4.9% |
| CC(=O)C1Cc2ccccc2C1=O (stereo not given) | 4% | 83% (active) | -9.4% | 3% | 44% | 42.2% | 0% | 91% (active) | 41.1% | 1% | 50% | -13.1% | 3% | 93% (active) | 9% | 4% | 90% (active) | 71.8% (active) |
| Nc1nc(-c2ccccc2)nc(N)c1N=O | 50% | 99% (active) | 87.4% (active) | 63% | 98% (active) | 89.5% (active) | 50% | 99% (active) | 91.5% (active) | 52% | 100% (active) | 77% (active) | 82% (active) | 97% (active) | 89.2% (active) | 49% | 67% | 88.5% (active) |
| CN1CSC(=S)N(Cc2ccccc2)C1 | 20% | 78% (active) | 73.6% (active) | -5% | 76% (active) | 87.8% (active) | 15% | 67% | 86.6% (active) | 19% | 41% | 21.2% | 25% | 90% (active) | 88.3% (active) | -2% | 89% (active) | 75.3% (active) |
| O=C1c2ccccc2Cc2cccc(Cl)c21 | 15% | 72% (active) | 88.5% (active) | 6% | 15% | 24.3% | 4% | 13% | 28.6% | 0% | 5% | 17.4% | 1% | 19% | 13.8% | 2% | 17% | 33% |
| C[C@@]1(CO)[C@H](O)CC[C@@]2(C)[C@H]1CC[C@H]1C[C@@H]3C[C@@]12CC[C@@]3(O)COC(=O)CN | 0% | 65% | 97.3% (active) | -1% | 98% (active) | 57.1% | -1% | 46% | 61.6% | -12% | 49% | 22.9% | 11% | 33% | 91.7% (active) | 6% | 97% (active) | 93.8% (active) |
| CCC(C)C(N)C(=O)NC(CC(N)=O)C(=O)NC(CC(C)C)C(=O)NC(CCCCN)C(=O)NC(C)C(=O)NC(CC(C)C)C(=O)NC(C)C(=O)NC(C)C(=O)NC(CC(C)C)C(=O)NC(C)C(=O)NC(CCCCN)C(=O)NC(CCCCN)C(=O)NC(C(=O)NC(CC(C)C)C(N)=O)C(C)CC (stereo not given) | -2% | 99% (active) | 93.3% (active) | 6% | 100% (active) | 94.2% (active) | -3% | 99% (active) | 93.8% (active) | 4% | 98% (active) | 92% (active) | -6% | 99% (active) | 93.6% (active) | 0% | 99% (active) | 92.8% (active) |
| CCCCCCCCCCCCCCCCCC1=NCCCN1CCO | 7% | 6% | 96.8% (active) | 5% | 5% | 87.5% (active) | 14% | 8% | 40% | 9% | 5% | -41.6% | 4% | 7% | 61.1% | 23% | 7% | 83% (active) |
| CCN(CC)CC(O)CNc1ccc(NCC2CO2)c2c1C(=O)c1ccccc1C2=O (stereo not given) | 71% (active) | 76% (active) | 34.1% | 23% | 79% (active) | 25.6% | 76% (active) | 84% (active) | 48.8% | 49% | 83% (active) | 56% | 43% | 59% | -36% | 52% | 74% (active) | 59% |
| COC(=O)c1ccc(=O)c2nc3/c(=C/O)c(O)cc(=O)c3[nH]c12 | 98% (active) | 92% (active) | 90% (active) | 99% (active) | 94% (active) | 92.1% (active) | 99% (active) | 97% (active) | 91.2% (active) | 96% (active) | 96% (active) | 89.3% (active) | 99% (active) | 96% (active) | 89.5% (active) | 99% (active) | 95% (active) | 39.5% |
| Cc1c2c(c(C)c3c[n+](C)ccc13)Oc1ccccc1O2 | 18% | 24% | 25.4% | 12% | 19% | 61.6% | 11% | 21% | 80.5% (active) | 17% | 20% | 62.1% | 28% | 31% | 85.6% (active) | 24% | 15% | -20.6% |
| CCCCCCCCCCCC[S+](C)CC(=O)[O-] (stereo not given) | 20% | 74% (active) | 23.2% | 5% | 70% (active) | 48.8% | -2% | 78% (active) | 39.5% | 11% | 64% | 72% (active) | 19% | 89% (active) | 27.9% | 10% | 41% | 72.8% (active) |
| O=[N+]([O-])c1ccc(Oc2ccccc2Cl)c([N+](=O)[O-])c1 | 13% | 96% (active) | 4.1% | -25% | 95% (active) | 38.1% | 27% | 97% (active) | 63.1% | 3% | 86% (active) | 17.9% | 7% | 97% (active) | 44.7% | 29% | 97% (active) | 72.7% (active) |
| CCC(C)(O)Cc1ccc(Cl)cc1 (stereo not given) | 4% | -3% | -14.7% | 1% | -2% | 41.9% | 0% | -1% | 1.65% | 3% | -5% | -39.8% | -6% | -7% | -23.3% | 3% | -5% | -6.8% |
